Data as given in PubChem BioAssay (NCI).
This is part of a sample that, as a whole, favours compounds with a hit. Of some 83,000 tested, about 20% had one in any assay.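 Plates (96-well) were seeded with cells, treated with compound at one concentration, and incubated for 48 hours before percent growth was determined.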 Unmarked numbers belong to inactive results. The source made the active and inactive calls. How the source made its calls: active means growth percent below 10; inactive means the rest.

Tested on: NCI-H226 lung
Test: NCI-60 one-dose screen, 48 h (100 = growth as untreated, 0 = no growth, -100 = all killed)
Settings: 10 µM unless noted

Question: `O=c1oc2c(cnc3ccccc32)cc1-c1cccc(Cl)c1` was tested. Which growth did it give?
Answer: 96.2%

Question: With `CCOC(=O)c1c(C)nc2c(c1N)C(=O)C(=O)N2Cc1ccc(OC)cc1` as the compound, how does the growth read?
Answer: 90.8%

Question: How did the growth turn out when `CCNC(=O)N1CCc2c(Br)c3c(c(OC)c2C1Cc1ccc(OC)cc1)OCO3` (stereo not given) was run?
Answer: 70.8%

Question: With `COc1cc2c(c(OC)c1OC)CCC(c1cccc(C(=O)Nc3ccc(Br)cc3)c1)O2` (stereo not given) as the compound, how does the growth read?
Answer: 62.7%

Question: Which growth does the source give for `OC1CSSC1Cn1cnc2c(Nc3ccc(OCc4cccc(F)c4)c(Cl)c3)ncnc21` (stereo not given) here?
Answer: 4.07% (active)

Question: Which growth does the source give for `Cc1ccc(OCCOCCOCCOc2ccc(C)n(O)c2=S)c(=S)n1O` here?
Answer: 29%

Question: How did the growth turn out when `C=CN(C(=O)N1CCN(c2cc3c(cc2F)c(=O)c(C(=O)O)cn3C2CC2)CC1)c1nc(-c2ccc(Cl)cc2)cs1` was run?
Answer: 87.9%

Question: For `C#CCOc1cccc(Nc2ncnc3cc(NC(=O)CCl)ccc23)c1`, which growth is on record?
Answer: -26.7% (active)

Question: Which growth does the source give for `Cc1nc2ccccc2c(/C=C/c2ccc(F)cc2)c1C(=O)/C=C/c1ccccc1` here?
Answer: 50.6%

Question: How did the growth turn out when `COc1cc(/C=C/C(=O)N2CCN(C(=O)c3cc(OC)c(OC)c(OC)c3)CC2)ccc1OCCCOc1cc2c(cc1OC)C(=O)N1CCC[C@H]1C=N2` was run?
Answer: -8.72% (active)

Question: `O=C(NC1CCC(Br)CC1)C1CCCC(S(=O)(=O)NC2CCCCC2)C1` (stereo not given) was tested. Which growth did it give?
Answer: 19.7% [25 µM]

Question: With `COc1cc(/C=C/c2cn[nH]c2-c2ccc(C)cc2)cc(OC)c1OC` as the compound, how does the growth read?
Answer: 65.4%

Question: With `COc1ccc(C/C(C)=C(\c2ccc(Cl)cc2)c2ccc(OCCN3CCCC3)cc2)cc1` as the compound, how does the growth read?
Answer: 98.1%

Question: `CN(C)Cc1ccc(NC(=O)c2cncc(C#Cc3cnc(N)c4ncccc34)c2)cc1C(F)(F)F` was tested. Which growth did it give?
Answer: 76.7%

Question: `COC(=O)c1c(C)nc(C)c2c1C(=O)C=C(NCc1ccccc1)C2=O` was tested. Which growth did it give?
Answer: 93.9%

Question: For `N#CSc1c[nH]c2ccc(/C=C/C(=O)/C=C(O)/C=C/c3ccc4[nH]cc(SC#N)c4c3)cc12`, which growth is on record?
Answer: 31.6%

Question: `Cc1ccc(-c2nc(SCC(=O)N3CCN(c4cc5c(cc4F)c(=O)c(C(=O)O)cn5C4CC4)CC3)nc(Cl)c2C#N)cc1` was tested. Which growth did it give?
Answer: 104%

Question: `COC(=O)/C=C1/SC(=NCc2ccccc2)N(CCc2c[nH]c3ccccc23)C1=O` was tested. Which growth did it give?
Answer: 109%

Question: How did the growth turn out when `C=C(C)[C@@H]1CC[C@]2(C(=O)N3CCN(C)CC3)CC[C@]3(C)[C@H](CC[C@@H]4[C@@](C)(CCC(=O)O)[C@H](C(=C)C)CC[C@]43C)[C@@H]12` was run?
Answer: 93.3%

Question: How did the growth turn out when `Nc1[nH]nc2nc(-c3ccccc3)n3c4ccccc4nc3c12` was run?
Answer: 95.6%

Question: How did the growth turn out when `CN1CCOCCN(C)Cc2ccc3ccc(cc3c2)CN(C)CCOCCN(C)Cc2ccc3ccc(cc3c2)C1` was run?
Answer: 111%

Question: With `COc1ccc(/C=N/Nc2c3ccccc3nc3ccccc23)cc1` as the compound, how does the growth read?
Answer: 83.4%

Question: With `C=C1C(=O)O[C@H]2[C@H]1CC/C(CNC(=O)Cc1c[nH]c3ccccc13)=C\CC[C@@]1(C)O[C@@H]21` as the compound, how does the growth read?
Answer: -45.8% (active)

Question: Which growth does the source give for `COc1ccc2c(c1)CC[C@@H]1[C@@H]2CC[C@]2(C)c3c(cc(C#N)c4c3sc3ccccc34)C[C@@H]12` here?
Answer: 99.2%

Question: For `O=C(c1c[nH]c2ccccc12)c1n[nH]c(=S)n1-c1ccc([N+](=O)[O-])cc1`, which growth is on record?
Answer: 77.8%

Question: For `Cc1c2cnccc2c(C)c2c1c1cc(CO)ccc1n2C`, which growth is on record?
Answer: -68.5% (active)

Question: How did the growth turn out when `COc1cc(-c2nccc3[nH]c(-c4cccc5[nH]ccc45)nc23)cc(OC)c1OC` was run?
Answer: 34%

Question: How did the growth turn out when `Clc1ccc(-c2nc(C(Cl)Cl)nc3cc(-c4ccccc4)nn23)cc1` was run?
Answer: 84.6%

Question: How did the growth turn out when `CC1=Nc2cnc(Nc3ccc(N4CCCCC4)cc3)nc2Nc2ccccc21` was run?
Answer: 76.6%

Question: Which growth does the source give for `CN(C)c1ccc([C@@H](C(=O)Nc2cccc([N+](=O)[O-])c2)N(C(=O)c2cc3ccccc3[nH]2)c2cccc([N+](=O)[O-])c2)cc1` here?
Answer: 97.5%

Question: `O=C(CSc1nnnn1-c1ccccc1)Nc1ccc(Oc2ccccc2)cc1` was tested. Which growth did it give?
Answer: 87.5%

Question: Which growth does the source give for `COc1cc(/C=C/C(=O)c2cccc(-n3cc(-c4ccc(Cl)cc4)[nH]c3=O)c2)ccc1O` here?
Answer: 101%

Question: With `Oc1c(CN2CCC(N3CCOCC3)CC2)cc(Cc2cc(CN3CCC(N4CCOCC4)CC3)c(O)c3ncccc23)c2cccnc12` as the compound, how does the growth read?
Answer: 2.53% (active)

Question: Which growth does the source give for `c1ccc2cc(Cn3cc(CSc4nc5ccccc5s4)nn3)ccc2c1` here?
Answer: 83.8%

Question: With `CN(C)Cc1cc(C(C)(C)C)cc(Br)c1O` as the compound, how does the growth read?
Answer: 101%

Question: With `CCN(CC)CCOc1ccc(/C(=C(\C)Cc2ccc(OC)cc2)c2ccc(OC(=O)NCc3ccccc3)cc2)cc1` as the compound, how does the growth read?
Answer: 86.9%

Question: How did the growth turn out when `C=C1C(=O)O[C@H]2[C@H]1CC/C(COC(=O)NCc1ccc(Cn3c(=O)sn(-c4ccc(I)cc4)c3=O)cc1)=C\CC[C@@]1(C)O[C@@H]21` was run?
Answer: 89.6%

Question: For `O=c1oc2ccccc2cc1-c1nn(-c2ccccc2)cc1-c1nn[nH]n1`, which growth is on record?
Answer: 92.8%

Question: With `O=c1oc2c(cc1-c1ccccc1)c(=O)[nH]c1ccccc12` as the compound, how does the growth read?
Answer: 102%

Question: Which growth does the source give for `CC1=C(Cl)C(=O)c2cc(C)ccc2C1=O` here?
Answer: 86.3%
